PubChem BioAssay (NCATS)
Inconclusive results are not listed. Active and inactive are the calls of the source. Unless noted, calls follow the shape of the full dose curve.

Legend:
[1] = target: Estrogen receptor (Homo sapiens) (UniProt P03372); assay: qHTS assay for small molecule antagonists of estrogen receptor alpha signaling (AID 588513; active = well fitted curve in the direction sought with a large enough effect in the signal ratio, with a control signal flat, not every such curve was filed as active; the % refers to the signal ratio; also: % is scaled to controls: 0 for no effect and ±100 for the full control effect)
Outline: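 Beta-lactamase reporter, antagonist mode, HEK 293 GripTite cells; 0.5nM E2 stimulus, 18 h, 37 C; CCF4 dye 2 h RT; fluorescence. IC50 and efficacy from Hill fits, normalized to E2 and DMSO.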

[2] = target: Estrogen receptor (Homo sapiens) (UniProt P03372); assay: qHTS assay for small molecule agonists of estrogen receptor alpha signaling (AID 588514); also: potency is read from the fitted curve at half-maximal effect; nearly all actives have a fitted effect of over 70% in size
Outline: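 Efficacy is expressed against 20 nM 17-beta-estradiol (100%) and DMSO basal (0%); EC50 from Hill equation. Assay: beta-lactamase reporter in ER-alpha-UAS-bla HEK 293 cells, 18 h compound incubation, CCF4 detection.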

[3] = target: Bile acid receptor (Homo sapiens) (UniProt Q96RI1); assay: qHTS assay for small molecule antagonists of farnesoid X receptor signaling (AID 588526); also: % is scaled to controls: 0 for no effect and ±100 for the full control effect
Outline: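 Concentration-response titrations were fitted to the Hill equation for half-maximal inhibition and maximal response, with data normalised to 50 uM chenodeoxycholic acid and DMSO control wells. Cells: FXR-UAS-bla HEK293T, dialyzed FBS.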

[4] = target: Bile acid receptor (Homo sapiens) (UniProt Q96RI1); assay: qHTS assay for small molecule agonists of farnesoid X receptor signaling (AID 588527); conditions: HEK293T FXR-UAS-bla, beta-lactamase ratio, 16 h; activation: stronger effect = higher value;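 also: series mostly up to about 77 µM; 0% = vehicle basal and 100% = reference agonist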
Outline: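 Read-out: beta-lactamase reporter fluorescence with CCF4 substrate in GeneBLAzer FXR-UAS-bla HEK293T cells, after 16 h compound exposure at 37 C. Response scaled between DMSO basal (0%) and chenodeoxycholic acid at 100 uM (100%).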

[5] = target: Glucocorticoid receptor (Homo sapiens) (UniProt P04150); assay: qHTS assay for small molecule agonists of glucocorticoid receptor signaling (AID 588532; active = well fitted curve in the direction sought with a large enough effect in the signal ratio, with a control signal flat; the % refers to the signal ratio;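 also: 100% = dexamethasone at 0.1 µM and 0% = DMSO only wells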); conditions: HeLa MMTV-bla, beta-lactamase ratio, agonist, 18 h; activation: stronger effect = higher value, percent of dexamethasone control, DMSO zero
Outline: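 Titration series, up to 92 uM, applied to GRE-bla HeLa cells for 18 h at 37 C. Detection by CCF4 FRET substrate after 2 h at RT.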

[6] = target: Glucocorticoid receptor (Homo sapiens) (UniProt P04150); assay: qHTS assay for small molecule antagonists of glucocorticoid receptor signaling (AID 588533; active = well fitted inhibition curve with a large enough effect in the signal ratio, with a control signal flat, not every such curve was filed as active; the % refers to the signal ratio;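 also: cells stimulated with 2 nM dexamethasone as agonist; % is scaled to controls: 0 for no effect and ±100 for the full control effect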)
Outline: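 Antagonist-mode qHTS: compound titrations added to GRE-bla HeLa cells, then dexamethasone 2 nM final; 18 h, 37 C. CCF4 FRET fluorescence normalized to dexamethasone and DMSO; IC50 from Hill fit.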

[7] = target: Peroxisome proliferator-activated receptor delta (Homo sapiens) (UniProt Q03181); assay: qHTS assay for small molecule agonists of peroxisome proliferator-activated receptor delta signaling (AID 588534);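 also: 0% = DMSO basal wells and 100% = positive control agonist at 10 µM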
Outline: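 Agonist-mode qHTS; reporter cells, 5 hrs 37 C pre-incubation; compound titration, 18 hrs 37 C; CCF4 dye, 2 hrs RT; fluorescence read. EC50/efficacy via Hill fit.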

[8] = qHTS assay for small molecule antagonists of peroxisome proliferator-activated receptor delta signaling (AID 588535; active = well fitted inhibition curve with a large enough effect in the signal ratio, with a control signal flat, not every such curve was filed as active; the % refers to the signal ratio;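 as to max response: cells co-treated with a PPAR-delta agonist as stimulator during compound exposure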); conditions: HEK293T PPARd-UAS-bla, beta-lactamase FRET ratio, 18 h; 460 nm channel
Outline: (§1)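 Inhibition of PPAR-delta response element-driven beta-lactamase expression is measured in HEK293T cells exposed to a compound titration series for 18 hrs at 37 C. Half-maximal inhibition comes from Hill equation fitting.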

[9] = target: Peroxisome proliferator-activated receptor delta (Homo sapiens) (UniProt Q03181); assay: as above
Outline: as §1

[10] = target: Peroxisome proliferator-activated receptor gamma (Homo sapiens) (UniProt P37231); assay: qHTS assay for small molecule agonists of peroxisome proliferator-activated receptor gamma signaling (AID 588536; active = well fitted curve in the direction sought with a large enough effect in the signal ratio, with a control signal flat, not every such curve was filed as active; the % refers to the signal ratio;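 also: 0% = DMSO basal wells and 100% = rosiglitazone at 2 µM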)
Outline: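 Beta-lactamase reporter read-out: CCF4 fluorescence (ex 405, em 460/530 nm) after 2 h at RT. HEK293 GeneBLAzer cells were treated for 16 h at 37 C. Hill fits gave EC50 and efficacy versus 2 uM rosiglitazone (100%) and DMSO (0%).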

[11] = target: Peroxisome proliferator-activated receptor gamma (Homo sapiens) (UniProt P37231); assay: qHTS assay for small molecule antagonists of peroxisome proliferator-activated receptor gamma signaling (AID 588537; active = well fitted inhibition curve with a large enough effect in the signal ratio, with a control signal flat, not every such curve was filed as active; the % refers to the signal ratio;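 also: reporter cells co-stimulated with 50 nM rosiglitazone agonist during compound treatment; % of control where 0% means no effect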)
Outline: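 Compounds are tested as concentration series for inhibition of rosiglitazone-driven (50 nM) reporter expression in GeneBLAzer PPAR-gamma-UAS-bla HEK293 cells. After 16 h at 37 C, CCF4 substrate is added for 2 h at room temperature and blue/green fluorescence is measured.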

[12] = target: Vitamin D3 receptor (Homo sapiens) (UniProt P11473); assay: qHTS assay for small molecule antagonists of vitamin D receptor signaling (AID 588541);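 also: receptor activated by calcitriol during compound treatment; series mostly up to about 77 µM; % is scaled to controls: 0 for no effect and ±100 for the full control effect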
Outline: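 VDR-UAS-bla HEK293T cells (2000/well, 2% charcoal-stripped FBS) were treated with titrated compounds plus 1-alpha,25-dihydroxyvitamin D3 (50 nM or 3 nM final) for 16 h at 37 C. CCF4 beta-lactamase fluorescence was read; Hill fits gave IC50.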

[13] = target: Vitamin D3 receptor (Homo sapiens) (UniProt P11473); assay: qHTS assay for small molecule agonists of vitamin D receptor signaling (AID 588543);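 also: 0% = DMSO basal and 100% = reference agonist control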
Outline: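 β-lactamase reporter, VDR-UAS-bla HEK293T, agonist mode. Cells plated 5 h at 37 °C, compound titration 16 h at 37 °C, CCF4 dye 2 h RT, ratio 460/530 nm. Hill fit → EC50, efficacy vs 50 nM 1α,25-(OH)2D3.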

[14] = target: Retinoic acid receptor RXR-alpha (Homo sapiens) (UniProt P19793); assay: qHTS assay for small molecule agonists of retinoid X receptor alpha signaling (AID 588544);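 also: 0% = DMSO basal wells and 100% = reference agonist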
[15] = target: Thyroid hormone receptor beta (Homo sapiens) (UniProt P10828); assay: qHTS assay for small molecule agonists of thyroid hormone receptor beta signaling (AID 588545)
Outline: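 In this cell-based screen, titrated compounds act on HEK 293 cells held in medium with 2% charcoal/dextran FBS, NEAA and pyruvate for 18 hrs at 37 C. Responses are expressed relative to T3 (10 nM) as 100% and basal DMSO as 0%.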

[16] = qHTS assay for small molecule antagonists of retinoid X receptor alpha signaling (AID 588546; active = well fitted inhibition curve with a large enough effect in the signal ratio, with a control signal flat, not every such curve was filed as active; the % refers to the signal ratio); conditions: HEK293T RXRa-UAS-bla, beta-lactamase ratio, antagonist mode; measured here: W530 green channel, cytotoxicity proxy
Outline: (§2)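 Beta-lactamase reporter inhibition, read as CCF4 fluorescence ratio (ex 405, em 460/530 nm) after 2 h at RT. HEK293T UAS-bla cells, 2500/well, were stimulated with 9-cis-RA at 500 or 100 nM final alongside test compound for 18 h at 37 C.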

[17] = target: Retinoic acid receptor RXR-alpha (Homo sapiens) (UniProt P19793); assay: as above; conditions: HEK293T RXRa-UAS-bla, beta-lactamase ratio, antagonist mode
Outline: as §2

[18] = qHTS assay for small molecule activators of the p53 signaling pathway (AID 651743; active = well fitted activation curve with a large enough effect in the signal ratio, not every such curve was filed as active; the % refers to the signal ratio; also: series mostly up to about 92 µM; % of control where 0% means no effect); conditions: HCT-116 p53RE-bla, beta-lactamase FRET ratio, 16 h; activation: stronger effect = higher value
Outline: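 Agonist-mode quantitative HTS in HCT-116 cells carrying a p53-response-element beta-lactamase reporter; 16 h compound treatment at 37 C, then FRET substrate loading for 2 h at room temperature and fluorescence read.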

[19] = qHTS assay for small molecule activators of the nuclear factor-kappa B (NF-kB) signaling pathway (AID 651749; active = well fitted activation curve with a large enough effect in the signal ratio; the % refers to the signal ratio; also: series mostly up to about 77 µM; % of control where 0% means no effect); conditions: NF-kB-bla ME-180 cells, beta-lactamase FRET ratio, 16 h; activation: stronger effect = higher value
Outline: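 Human ME-180 cervical cells with an NF-kB-bla construct; compounds added via 23 nL pin transfer, DMSO as vehicle; incubation 16 hr. Reporter activity measured by FRET disruption.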

[20] = qHTS assay for environmental chemicals that activate the Aryl hydrocarbon Receptor (AhR) signaling pathway (AID 651777; active = well fitted curve in the direction sought with a large enough effect; an effect the other way counts as inactive or inconclusive; also: % of control where 0% means no effect; nearly all actives have a fitted effect of over 15% in size); conditions: 1A2-DRE human hepatoma cells, luciferase, 24 h; activation: stronger effect = higher value
Outline: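 Stable CYP1A2 promoter/DRE-luciferase human hepatoma line treated 24 hr; One-Glo luminescence, 30 min RT.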

[21] = target: Peroxisome proliferator-activated receptor alpha (Homo sapiens) (UniProt Q07869); assay: qHTS assay for small molecule agonists of the peroxisome proliferator-activated receptor alpha (PPARalpha) signaling pathway (AID 651778; active = well fitted curve in the direction sought with a large enough effect; an effect the other way counts as inactive or inconclusive; also: % of control where 0% means no effect); conditions: PathHunter PPARalpha complementation, chemiluminescence, 6 h; max response: stronger effect = higher value
Outline: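 Cells plated at 2,000/well and held overnight at 37 C, 5% CO2, then compound added by pin tool for 6 hr; after PathHunter detection reagent and 60 min at room temperature, chemiluminescence from enzyme complementation was read.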

[22] = qHTS assay for small molecule agonists of the antioxidant response element (ARE) signaling pathway measured by Nrf2-dependant transcriptional activity (AID 720636; active = well fitted curve in the direction sought with a large enough effect in the repeat runs; an effect the other way counts as inactive or inconclusive;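 also: HepG2 cells with an ARE-driven luciferase reporter; % of control where 0% means no effect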)
Outline: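 Reporter gene assay, HepG2 ARE-luc: 16 hr compound, 37 C, 5% CO2; read-out luciferase luminescence.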

[23] = qHTS assay for small molecule agonists of the antioxidant response element (ARE) signaling pathway measured by Nrf2-dependant transcriptional activity - cell viability counter screen (AID 720653; active = well fitted curve in the direction sought with a large enough effect in the repeat runs; an effect the other way counts as inactive or inconclusive; also: % is scaled to controls: 0 for no effect and ±100 for the full control effect); conditions: ARE-bla HepG2 viability, CellTiter-Glo ATP luminescence, 16 h; max response: stronger effect = lower value
Outline: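 ARE-bla HepG2 cells (2,000/well) rested 5 hrs at 37C/5% CO2, then exposed to compounds in DMSO for 16 hrs. Viability was read in the same wells as intracellular ATP by luminescence, 30 min at room temperature after reagent addition.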

[24] = qHTS assay for cell viability of HEK293 cells (AID 743288; active = well fitted curve in the direction sought with a large enough effect; an effect the other way counts as inactive or inconclusive; also: % is scaled to controls: 0 for no effect and ±100 for the full control effect; nearly all actives have a fitted effect of over 50% in size); conditions: ATP luminescence (CellTiter-Glo), 18 h; max response: stronger effect = lower value
Outline: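 ATP luminescence (CellTiter-Glo) reports metabolically competent cell number after parental HEK293 cells, 2,000/well, were treated with DMSO-dissolved compounds for 18 h at 37 C; reagent incubation 30 min, room temperature.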

[25] = qHTS assay for cell viability of the p53RE-bla HCT-116 cell line (AID 743292; active = well fitted curve in the direction sought with a large enough effect; an effect the other way counts as inactive or inconclusive; also: % is scaled to controls: 0 for no effect and ±100 for the full control effect; nearly all actives have a fitted effect of over 55% in size)
Outline: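 Readout: CellTiter-Glo luminescence after 30 min RT. Treatment: compounds in DMSO, 16 h, 37 C. Cells: CellSensor p53RE-bla HCT-116, 4,000/well, preincubated 5 h.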

[26] = target: Nuclear receptor subfamily 1 group I member 2 (Rattus norvegicus) (UniProt Q9R1A7); assay: qHTS assay for small molecule activators of the rat pregnane X receptor (rPXR) signaling pathway (AID 651751; call rule not given here; also: 0% is about no effect); conditions: rPXR reporter cells, luciferase (One-Glo), 24 h
[27] = qHTS assay for small molecule activators of the human pregnane X receptor (PXR) signaling pathway (AID 720659; call rule not given here; also: 0% is about no effect)

Chain of Retinoic acid receptor RXR-alpha (Homo sapiens) (P19793 whole entry, looked up): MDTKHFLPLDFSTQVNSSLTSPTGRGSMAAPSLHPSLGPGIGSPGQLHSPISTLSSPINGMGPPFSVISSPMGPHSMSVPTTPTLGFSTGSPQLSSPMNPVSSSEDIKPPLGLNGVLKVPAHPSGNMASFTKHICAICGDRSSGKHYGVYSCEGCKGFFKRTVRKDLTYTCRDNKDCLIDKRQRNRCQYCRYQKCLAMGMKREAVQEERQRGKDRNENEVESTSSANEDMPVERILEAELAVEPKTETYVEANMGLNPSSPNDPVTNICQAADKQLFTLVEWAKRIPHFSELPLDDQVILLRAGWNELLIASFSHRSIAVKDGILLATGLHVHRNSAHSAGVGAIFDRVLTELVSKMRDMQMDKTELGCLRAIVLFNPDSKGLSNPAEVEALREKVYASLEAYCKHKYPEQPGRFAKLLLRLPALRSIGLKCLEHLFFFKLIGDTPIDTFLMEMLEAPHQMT
Chain of Vitamin D3 receptor (Homo sapiens) (P11473 whole entry, looked up): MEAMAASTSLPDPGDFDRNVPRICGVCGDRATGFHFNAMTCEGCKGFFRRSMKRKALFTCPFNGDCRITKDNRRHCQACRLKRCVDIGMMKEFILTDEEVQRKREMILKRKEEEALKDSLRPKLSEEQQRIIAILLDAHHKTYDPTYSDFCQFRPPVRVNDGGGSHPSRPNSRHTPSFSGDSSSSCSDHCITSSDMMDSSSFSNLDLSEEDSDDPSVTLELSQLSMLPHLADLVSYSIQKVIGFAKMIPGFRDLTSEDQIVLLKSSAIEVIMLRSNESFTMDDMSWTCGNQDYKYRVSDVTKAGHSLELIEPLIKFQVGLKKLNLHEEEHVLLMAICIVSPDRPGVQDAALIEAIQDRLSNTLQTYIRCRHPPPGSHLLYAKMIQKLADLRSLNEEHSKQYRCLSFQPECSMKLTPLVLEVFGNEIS
Chain of Glucocorticoid receptor (Homo sapiens) (P04150 whole entry, looked up): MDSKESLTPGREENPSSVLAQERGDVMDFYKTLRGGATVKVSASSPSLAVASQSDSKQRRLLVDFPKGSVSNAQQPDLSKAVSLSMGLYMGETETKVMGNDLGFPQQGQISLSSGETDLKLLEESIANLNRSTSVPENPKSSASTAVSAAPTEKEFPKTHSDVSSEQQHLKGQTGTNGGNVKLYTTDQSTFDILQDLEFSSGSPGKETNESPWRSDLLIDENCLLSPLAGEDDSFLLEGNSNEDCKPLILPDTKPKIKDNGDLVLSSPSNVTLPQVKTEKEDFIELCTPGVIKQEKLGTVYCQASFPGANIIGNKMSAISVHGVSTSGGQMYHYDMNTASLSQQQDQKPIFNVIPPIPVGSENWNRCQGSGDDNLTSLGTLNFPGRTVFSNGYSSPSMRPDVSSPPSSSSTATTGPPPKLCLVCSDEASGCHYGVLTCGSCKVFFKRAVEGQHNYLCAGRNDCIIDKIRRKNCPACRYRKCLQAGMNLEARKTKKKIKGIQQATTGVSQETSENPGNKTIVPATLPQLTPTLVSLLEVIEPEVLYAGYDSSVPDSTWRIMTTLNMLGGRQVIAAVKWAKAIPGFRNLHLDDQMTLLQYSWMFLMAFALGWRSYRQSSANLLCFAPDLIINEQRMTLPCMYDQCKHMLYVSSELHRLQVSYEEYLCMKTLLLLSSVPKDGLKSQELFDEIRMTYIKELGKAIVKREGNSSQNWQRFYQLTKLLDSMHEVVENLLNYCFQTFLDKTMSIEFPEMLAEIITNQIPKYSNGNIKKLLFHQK
Chain of Peroxisome proliferator-activated receptor gamma (Homo sapiens) (P37231 whole entry, looked up): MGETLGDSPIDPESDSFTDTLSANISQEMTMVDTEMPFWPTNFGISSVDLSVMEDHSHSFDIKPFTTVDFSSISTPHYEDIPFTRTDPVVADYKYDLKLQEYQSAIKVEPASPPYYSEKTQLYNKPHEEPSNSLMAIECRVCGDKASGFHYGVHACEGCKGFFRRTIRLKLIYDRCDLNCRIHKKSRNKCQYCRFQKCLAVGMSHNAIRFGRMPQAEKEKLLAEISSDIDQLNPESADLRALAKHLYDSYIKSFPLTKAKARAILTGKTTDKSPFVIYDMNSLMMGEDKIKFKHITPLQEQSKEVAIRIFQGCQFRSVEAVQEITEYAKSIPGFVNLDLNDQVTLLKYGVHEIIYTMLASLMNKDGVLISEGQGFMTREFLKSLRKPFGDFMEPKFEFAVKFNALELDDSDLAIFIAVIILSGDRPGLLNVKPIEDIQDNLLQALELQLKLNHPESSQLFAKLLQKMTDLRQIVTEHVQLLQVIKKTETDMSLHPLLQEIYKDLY
Chain of Estrogen receptor (Homo sapiens) (P03372 whole entry, looked up): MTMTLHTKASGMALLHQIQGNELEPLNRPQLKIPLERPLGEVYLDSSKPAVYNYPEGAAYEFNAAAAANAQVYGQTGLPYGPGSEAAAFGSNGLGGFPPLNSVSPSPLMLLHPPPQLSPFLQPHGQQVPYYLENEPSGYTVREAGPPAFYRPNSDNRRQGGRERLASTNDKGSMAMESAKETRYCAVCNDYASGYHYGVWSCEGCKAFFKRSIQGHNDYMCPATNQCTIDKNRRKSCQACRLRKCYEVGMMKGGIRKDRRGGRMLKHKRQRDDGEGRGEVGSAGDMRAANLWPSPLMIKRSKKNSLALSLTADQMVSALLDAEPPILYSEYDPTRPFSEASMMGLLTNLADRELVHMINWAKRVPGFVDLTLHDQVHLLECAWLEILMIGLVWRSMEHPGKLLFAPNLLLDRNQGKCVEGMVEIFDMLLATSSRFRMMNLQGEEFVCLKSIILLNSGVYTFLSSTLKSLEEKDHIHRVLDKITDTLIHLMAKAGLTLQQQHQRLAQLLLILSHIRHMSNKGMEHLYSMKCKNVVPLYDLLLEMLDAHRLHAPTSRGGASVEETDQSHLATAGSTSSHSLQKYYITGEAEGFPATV
Chain of Bile acid receptor (Homo sapiens) (Q96RI1 whole entry, looked up): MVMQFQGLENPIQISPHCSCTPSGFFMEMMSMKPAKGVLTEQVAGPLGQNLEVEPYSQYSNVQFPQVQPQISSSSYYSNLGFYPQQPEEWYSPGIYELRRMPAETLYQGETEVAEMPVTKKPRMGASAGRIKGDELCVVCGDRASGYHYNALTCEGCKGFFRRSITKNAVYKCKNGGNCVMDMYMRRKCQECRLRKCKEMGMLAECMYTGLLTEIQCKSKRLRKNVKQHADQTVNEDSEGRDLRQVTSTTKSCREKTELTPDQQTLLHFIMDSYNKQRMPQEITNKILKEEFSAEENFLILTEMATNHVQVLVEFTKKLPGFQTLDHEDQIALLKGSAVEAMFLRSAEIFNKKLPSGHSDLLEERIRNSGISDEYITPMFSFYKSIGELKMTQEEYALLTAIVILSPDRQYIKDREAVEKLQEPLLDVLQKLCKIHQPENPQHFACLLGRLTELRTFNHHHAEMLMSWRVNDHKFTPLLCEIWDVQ
Chain of Peroxisome proliferator-activated receptor delta (Homo sapiens) (Q03181 whole entry, looked up): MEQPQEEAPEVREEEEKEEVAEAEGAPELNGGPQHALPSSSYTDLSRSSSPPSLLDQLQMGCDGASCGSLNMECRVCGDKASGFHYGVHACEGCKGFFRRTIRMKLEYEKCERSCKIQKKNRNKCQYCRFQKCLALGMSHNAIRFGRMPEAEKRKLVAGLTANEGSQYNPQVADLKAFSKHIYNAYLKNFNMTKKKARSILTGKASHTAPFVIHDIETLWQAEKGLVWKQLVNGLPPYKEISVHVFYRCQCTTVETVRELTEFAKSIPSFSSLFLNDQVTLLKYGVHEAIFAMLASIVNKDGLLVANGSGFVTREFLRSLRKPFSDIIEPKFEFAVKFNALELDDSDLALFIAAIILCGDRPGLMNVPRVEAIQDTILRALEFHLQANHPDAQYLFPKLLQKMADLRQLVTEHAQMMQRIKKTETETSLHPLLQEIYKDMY
Chain of Thyroid hormone receptor beta (Homo sapiens) (P10828 whole entry, looked up): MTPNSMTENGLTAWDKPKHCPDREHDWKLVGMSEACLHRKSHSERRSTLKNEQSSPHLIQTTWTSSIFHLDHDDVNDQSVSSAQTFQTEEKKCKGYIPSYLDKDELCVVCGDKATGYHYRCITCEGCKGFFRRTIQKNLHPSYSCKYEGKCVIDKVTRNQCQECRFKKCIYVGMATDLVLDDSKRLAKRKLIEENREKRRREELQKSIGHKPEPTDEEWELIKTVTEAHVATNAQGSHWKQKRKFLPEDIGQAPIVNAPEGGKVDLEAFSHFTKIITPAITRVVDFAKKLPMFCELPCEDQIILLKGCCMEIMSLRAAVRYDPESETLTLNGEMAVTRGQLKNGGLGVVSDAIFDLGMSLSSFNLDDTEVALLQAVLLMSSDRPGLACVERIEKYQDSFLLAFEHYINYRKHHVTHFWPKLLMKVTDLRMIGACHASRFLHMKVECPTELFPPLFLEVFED
Chain of Nuclear receptor subfamily 1 group I member 2 (Rattus norvegicus) (Q9R1A7 whole entry, looked up): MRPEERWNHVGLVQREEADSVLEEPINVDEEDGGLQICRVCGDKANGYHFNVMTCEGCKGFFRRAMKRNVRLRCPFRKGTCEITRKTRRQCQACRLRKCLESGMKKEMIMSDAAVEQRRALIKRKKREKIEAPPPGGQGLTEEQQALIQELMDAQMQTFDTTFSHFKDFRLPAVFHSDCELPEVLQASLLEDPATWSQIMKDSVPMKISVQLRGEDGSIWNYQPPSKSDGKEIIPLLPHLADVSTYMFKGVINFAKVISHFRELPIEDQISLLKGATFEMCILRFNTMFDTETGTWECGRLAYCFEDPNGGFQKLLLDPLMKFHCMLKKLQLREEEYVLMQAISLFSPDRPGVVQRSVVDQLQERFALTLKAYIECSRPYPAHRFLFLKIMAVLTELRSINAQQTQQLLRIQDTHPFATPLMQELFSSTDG

O=S(=O)(c1ccc(O)cc1)c1ccc(O)cc1
active: Potency [2] 14.1 µM
inactive: Potency [1] | Potency [3] | activation [4] -2.06% | activation [5] -0.412% | Potency [6] | outcome [7] | Potency [9] | Potency [10] | Potency [11] | Potency [12] | outcome [13] | Potency [14] | Potency [15] | max response [17] 15.4% | activation [18] -2.48% | activation [19] -0.813% | activation [20] -1.25% | max response [21] -4.37% | Potency [22] | max response [23] -5.42% | max response [24] -8.18% | Potency [25] | max response [26] -2.78% | outcome [27]
-5.39%: max response [16]
45.2%: max response [8]
